The source of these data is PubChem BioAssay (EPA / NIEHS).

Inconclusive results are not listed. Active and inactive are the calls of the source. The calls were made as follows, unless noted: active = hit-call score of the fitted dose curve at least 0.9, where 1 is the maximum; inactive = score below 0.9.

Assay [1] in a line: CEETOX_H295R_CORTISOL_noMTC: CeeTox H295R High-throughput Steroidogenesis Assay for Cortisol, maximum tolerated concentration (MTC) filtered results only (AID 2283916). The settings on record: actives raise or lower the signal. The essentials: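 H295R adrenal cells were pre-stimulated 48 h with 10 uM forskolin, then exposed 48 h to test chemical in 0.1% DMSO. Medium cortisol was measured by MTBE extraction and HPLC-MS/MS; bidirectional fit versus DMSO, concentrations not MTC-filtered.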

Assay [2] can be described thus: CEETOX_H295R_CORTIC_noMTC: CeeTox H295R High-throughput Steroidogenesis Assay for Corticosterone (CORTIC), maximum tolerated concentration (MTC) filtered results only (AID 2283917). As to conditions: actives raise or lower the signal. A digest of the protocol:
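H295R, 10 uM forskolin prestim 48 h → test chem (0.1% DMSO final) 48 h → media MTBE extraction → HPLC-MS/MS corticosterone. Bidirectional fit vs DMSO baseline; no MTT-based MTC filtering.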

Assay [3] in a line: CEETOX_H295R_DOC_noMTC: CeeTox H295R High-throughput Steroidogenesis Assay for DOC, maximum tolerated concentration (MTC) filtered results only (AID 2283918). As to conditions: actives raise or lower the signal. The essentials:
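H295R cells prestimulated 48 h with 10 uM forskolin, then exposed 48 h to test chemical (0.1% DMSO final). Medium 11-deoxycorticosterone extracted with MTBE, quantified by HPLC-MS/MS; bidirectional fit versus DMSO, concentrations not MTC-filtered.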

Assay [4] is described as follows: CEETOX_H295R_PROG_noMTC: CeeTox H295R High-throughput Steroidogenesis Assay for Progesterone (PROG), maximum tolerated concentration (MTC) filtered results only (AID 2283920). The settings on record: actives raise or lower the signal. A digest of the protocol: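 H295R human adrenal cells were prestimulated 48 h with 10 uM forskolin, then exposed 48 h to test chemical (0.1% DMSO final). Progesterone in medium was quantified by HPLC-MS/MS; bidirectional fitting versus DMSO, concentrations not MTC-filtered.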

The target of assay [5] is THRA (gene 7067) (UniProt P10827). Put plainly: TOX21_TRA_COA_Agonist_Followup_ratio: Tox21 Thyroid Hormone Receptor alpha Agonism through Coactivator Recruitment Follow-Up Assay, Ratio (AID 2283948). The essentials:
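Read-out is the 520/495 nm emission ratio (ex 340 nm), scaled between DMSO-only wells as 0% and T3 wells as 100%. It reflects fluorescein-SRC-2 peptide recruitment to GST-TRα LBD detected via terbium anti-GST antibody.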

In assay [6] the target is THRB (gene 7068) (UniProt P10828). Put plainly: TOX21_TRB_BLA_Agonist_Followup_ratio: Tox21 Thyroid Hormone Receptor beta Agonism Beta-lactamase (BLA) Follow-Up Assay, Ratio (AID 2283954; active = hit-call score of the fitted dose curve at least 0.9, where 1 is the maximum). A digest of the protocol:
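Human TRβ LBD–GAL4 DBD fusion in GeneBLAzer UAS-bla HEK293T cells; 11 concentrations in triplicate, 18 h at 37°C/5% CO2, T3 as agonist control. CCF4-AM substrate 2 h at room temperature; 460:530 nm ratio fitted for gain of signal versus DMSO.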

Assay [7] in a line: CEETOX_H295R_OHPROG_noMTC: CeeTox H295R High-throughput Steroidogenesis Assay for OH-Progesterone (OHPROG), maximum tolerated concentration (MTC) filtered results only (AID 2283914). As to conditions: actives raise or lower the signal. The essentials: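 H295R human adrenal cells prestimulated 48 h with 10 uM forskolin, then exposed 48 h to test chemical (0.1% DMSO final). Medium 17alpha-hydroxyprogesterone extracted with MTBE, quantified by HPLC-MS/MS; bidirectional fit versus DMSO, concentrations not MTC-filtered.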

The nature of assay [8]: CEETOX_H295R_ESTRADIOL_noMTC: CeeTox H295R High-throughput Steroidogenesis Assay for Estradiol, maximum tolerated concentration (MTC) filtered results only (AID 2283919). The settings on record: actives raise or lower the signal. The essentials: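 H295R human adrenal cells pre-stimulated 48 h with 10 uM forskolin, then exposed 48 h to chemical (0.1% DMSO final). Estradiol in medium measured by HPLC-MS/MS after MTBE extraction and dansyl derivatization; bidirectional fit versus DMSO, concentrations not MTT-filtered.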

Assay [9] is described as follows: CEETOX_H295R_ESTRONE_noMTC: CeeTox H295R High-throughput Steroidogenesis Assay for Estrone, maximum tolerated concentration (MTC) filtered results only (AID 2283921). As to conditions: actives raise or lower the signal. A digest of the protocol: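 H295R cells prestimulated 48 h with 10 uM forskolin, then exposed 48 h to chemical in 0.1% DMSO; medium estrone measured by HPLC-MS/MS after MTBE extraction and dansyl derivatization, fitted bidirectionally versus DMSO without MTT-based MTC filtering.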

In assay [10] the target is PGR (gene 5241) (UniProt P06401). Put plainly: TOX21_PR_BLA_Followup_Antagonist_ratio: Tox21 HEK293 Progesterone Receptor (PR) Antagonism Beta-lactamase Follow-Up Assay, Ratio (AID 2283934; active = hit-call score of the fitted dose curve at least 0.9, where 1 is the maximum). A digest of the protocol: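 PR-UAS-bla HEK293T cells in medium with 2% charcoal-stripped FBS were treated with compounds plus 1 nM (final) promegestone (R5020) for 16 hr at 37C. LiveBLAzer B/G FRET substrate was then added for 2 h at room temperature; signal is cleaved/uncleaved substrate ratio versus DMSO.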

Assay [11] can be described thus: TOX21_PR_BLA_Followup_Agonist_viability: Viability Assessment in the Tox21 HEK293 Progesterone Receptor (PR) Agonism Beta-lactamase Follow-Up Assay (AID 2283935; active = hit-call score of the fitted dose curve at least 0.9, where 1 is the maximum;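 also: signal loss means lower viability so actives are cytotoxic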). The essentials: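 PR-UAS-bla HEK293T cells in 2% charcoal-stripped FBS medium, compound added after 6 hr plating, 16 hr at 37C/5% CO2. After bla FRET read, CellTiter-Glo added; luminescence read after 30 min at room temperature; signal loss marks cytotoxicity.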

A short description of assay [12]: TOX21_PR_LUC_Followup_Antagonist_viability: Viability Assessment in the Tox21 HEK293 Progesterone Receptor (PR) Antagonism Luciferase Follow-Up Assay (AID 2283940; active = hit-call score of the fitted dose curve at least 0.9, where 1 is the maximum). A digest of the protocol: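 HEK293-PR-A-luc cells, precultured 5 days in assay medium with 10% charcoal-stripped FBS, were seeded at 3,000 cells/well, treated with compounds in DMSO for 16 h at 37C, and viability was read as cellular ATP by CellTiter-Glo luminescence.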

Assay [13] can be described thus: TOX21_PR_LUC_Followup_Agonist_viability: Viability Assessment in the Tox21 HEK293 Progesterone Receptor (PR) Agonism Luciferase Follow-Up Assay (AID 2283941; active = hit-call score of the fitted dose curve at least 0.9, where 1 is the maximum;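 also: loss of signal means cytotoxicity so actives lower viability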). The essentials: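 HEK293-PR-A-luc cells, pre-cultured 5 days in 10% charcoal-stripped FBS, were seeded at 3,000 cells/well, rested 5 h at 37C, then given compound in DMSO for 16 h at 37C. Cellular ATP was read by CellTiter-Glo luminescence; signal loss indicates cytotoxicity.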

Assay [14] in a line: TOX21_PR_BLA_Followup_Antagonist_viability: Viability Assessment in the Tox21 HEK293 Progesterone Receptor (PR) Antagonism Beta-lactamase Follow-Up Assay (AID 2283936; active = hit-call score of the fitted dose curve at least 0.9, where 1 is the maximum;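 also: hits lower the luminescence signal meaning cytotoxicity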). The essentials:
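PR-UAS-bla HEK293T cells (3,000/well, 2% charcoal-stripped FBS) given compound plus R5020 agonist, 16 h at 37C. CellTiter-Glo added after bla read, 30 min at room temperature; luminescence loss indicates cytotoxicity.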

For assay [15], the target named is PGR (gene 5241) (UniProt P06401). Put plainly: TOX21_PR_LUC_Followup_Antagonist: Tox21 HEK293 Progesterone Receptor (PR) Antagonism Luciferase Follow-Up Assay (AID 2283938; active = hit-call score of the fitted dose curve at least 0.9, where 1 is the maximum;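 also: curve fitted upward as signal gain over DMSO baseline despite antagonist label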). A digest of the protocol:
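HEK293-PR-A-luc cells were precultured 5 days in medium with 10% charcoal-stripped FBS, seeded 3,000/well, then exposed to compounds in DMSO for 16 h at 37C. Luciferase was read by ONE-Glo luminescence after 30 min at room temperature.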

The target of assay [16] is Thyroid hormone receptor alpha (Rattus norvegicus) + Thyroid hormone receptor beta (Rattus norvegicus) (UniProt P18113+P63059). Put plainly: TOX21_TR_LUC_GH3_Antagonist_Followup: Tox21 GH3 Thyroid Hormone Receptor Antagonism Luciferase Follow-Up Assay (AID 2283942; active = hit-call score of the fitted dose curve at least 0.9, where 1 is the maximum). A digest of the protocol: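 Rat pituitary GH3 cells with a TRα/TRβ-driven luciferase reporter, 5 h attachment, then 15 concentrations (92 uM to 5nM final) plus 1.0 nM T3 agonist, 24 h at 37C/5% CO2. ONE-Glo luminescence; signal change fitted against DMSO baseline.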

For assay [17], the target named is THRA (gene 7067) (UniProt P10827). Put plainly: TOX21_TRA_COA_Antagonist_Followup_ratio: Tox21 Thyroid Hormone Receptor alpha Antagonism through Coactivator Recruitment Follow-Up Assay, Ratio (AID 2283953; active = hit-call score of the fitted dose curve at least 0.9, where 1 is the maximum). The essentials:
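This follow-up to the GH3 luciferase screen checks specificity in a cell-free format. It measures SRC-2 coactivator peptide binding to TRα LBD by TR-FRET and scores loss of ratio signal relative to DMSO.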

Assay [18] has as its target THRB (gene 7068) (UniProt P10828). Put plainly: TOX21_TRB_BLA_Antagonist_Followup_ratio: Tox21 Thyroid Hormone Receptor beta Antagonism Beta-lactamase (BLA) Follow-Up Assay, Ratio (AID 2283958; active = hit-call score of the fitted dose curve at least 0.9, where 1 is the maximum). The essentials: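 GAL4-DBD/human TRβ-LBD fusion in GeneBLAzer UAS-bla HEK293T cells, 3,000 cells/well in phenol red-free DMEM with 2% charcoal-stripped FBS; compounds at 11 concentrations in triplicate, 18 h at 37C. CCF4-AM substrate 2 h, 460:530 nm ratio relative to DMSO.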

Assay [19] is described as follows: CEETOX_H295R_ANDR_noMTC: CeeTox H295R High-throughput Steroidogenesis Assay for Androstenedione (ANDR), maximum tolerated concentration (MTC) filtered results only (AID 2283915). As to conditions: actives raise or lower the signal. A digest of the protocol: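 H295R cells, passage 10 or below, prestimulated 48 h with 10 uM forskolin, then exposed 48 h to chemical in 0.1% DMSO. Medium androstenedione extracted with MTBE, quantified by HPLC-MS/MS; concentrations not MTC-filtered; bidirectional fit versus DMSO.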

The nature of assay [20]: CEETOX_H295R_TESTO_noMTC: CeeTox H295R High-throughput Steroidogenesis Assay for Testosterone (TESTO), maximum tolerated concentration (MTC) filtered results only (AID 2283924). As to conditions: actives raise or lower the signal. The essentials:
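H295R cells prestimulated 48 h with 10 uM forskolin, then exposed 48 h to chemicals in 0.1% DMSO final. Testosterone in medium quantified by MTBE extraction and HPLC-MS/MS; bidirectional fit versus DMSO, concentrations […] filtered by MTT-based maximum tolerated concentration.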

PGR (gene 5241), sequence (P06401 whole entry, looked up): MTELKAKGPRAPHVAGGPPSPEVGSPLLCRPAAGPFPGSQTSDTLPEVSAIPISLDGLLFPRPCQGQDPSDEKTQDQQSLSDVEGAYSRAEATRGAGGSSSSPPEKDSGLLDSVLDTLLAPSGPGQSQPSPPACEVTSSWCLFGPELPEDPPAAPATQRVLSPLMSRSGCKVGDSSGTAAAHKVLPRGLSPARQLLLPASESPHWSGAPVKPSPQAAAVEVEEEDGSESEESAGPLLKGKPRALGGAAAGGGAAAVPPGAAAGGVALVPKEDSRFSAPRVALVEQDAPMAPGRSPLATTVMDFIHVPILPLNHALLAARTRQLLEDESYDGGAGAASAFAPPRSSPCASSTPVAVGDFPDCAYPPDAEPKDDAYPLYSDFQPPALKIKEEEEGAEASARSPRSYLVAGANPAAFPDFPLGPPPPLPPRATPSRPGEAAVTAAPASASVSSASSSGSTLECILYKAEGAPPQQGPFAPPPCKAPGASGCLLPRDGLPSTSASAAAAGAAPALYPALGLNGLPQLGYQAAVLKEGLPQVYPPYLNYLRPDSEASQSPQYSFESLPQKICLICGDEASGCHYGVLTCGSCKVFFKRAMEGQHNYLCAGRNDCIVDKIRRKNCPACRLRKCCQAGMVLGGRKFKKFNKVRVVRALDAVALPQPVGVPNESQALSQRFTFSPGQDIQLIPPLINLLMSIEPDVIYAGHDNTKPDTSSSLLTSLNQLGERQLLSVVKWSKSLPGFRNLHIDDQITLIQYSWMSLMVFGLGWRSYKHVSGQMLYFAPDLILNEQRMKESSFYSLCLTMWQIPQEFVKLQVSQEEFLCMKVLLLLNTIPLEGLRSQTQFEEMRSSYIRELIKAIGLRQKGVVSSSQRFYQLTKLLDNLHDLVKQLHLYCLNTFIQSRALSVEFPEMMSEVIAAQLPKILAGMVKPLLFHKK
THRA (gene 7067), sequence (P10827 whole entry, looked up, the tested form may be a part): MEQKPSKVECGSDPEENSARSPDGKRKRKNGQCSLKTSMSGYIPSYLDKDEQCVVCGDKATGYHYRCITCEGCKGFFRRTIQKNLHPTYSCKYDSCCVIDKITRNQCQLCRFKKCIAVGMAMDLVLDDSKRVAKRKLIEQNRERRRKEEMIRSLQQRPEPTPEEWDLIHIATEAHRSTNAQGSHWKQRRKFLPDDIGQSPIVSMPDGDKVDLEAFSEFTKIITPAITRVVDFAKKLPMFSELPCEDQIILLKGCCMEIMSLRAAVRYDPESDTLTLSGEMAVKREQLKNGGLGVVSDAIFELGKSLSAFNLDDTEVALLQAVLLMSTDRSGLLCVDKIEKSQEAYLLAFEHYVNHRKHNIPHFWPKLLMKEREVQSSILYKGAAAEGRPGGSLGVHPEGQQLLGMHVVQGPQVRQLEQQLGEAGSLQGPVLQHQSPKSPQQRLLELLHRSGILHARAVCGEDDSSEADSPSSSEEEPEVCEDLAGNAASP
THRB (gene 7068), sequence (P10828 whole entry, looked up, the tested form may be a part): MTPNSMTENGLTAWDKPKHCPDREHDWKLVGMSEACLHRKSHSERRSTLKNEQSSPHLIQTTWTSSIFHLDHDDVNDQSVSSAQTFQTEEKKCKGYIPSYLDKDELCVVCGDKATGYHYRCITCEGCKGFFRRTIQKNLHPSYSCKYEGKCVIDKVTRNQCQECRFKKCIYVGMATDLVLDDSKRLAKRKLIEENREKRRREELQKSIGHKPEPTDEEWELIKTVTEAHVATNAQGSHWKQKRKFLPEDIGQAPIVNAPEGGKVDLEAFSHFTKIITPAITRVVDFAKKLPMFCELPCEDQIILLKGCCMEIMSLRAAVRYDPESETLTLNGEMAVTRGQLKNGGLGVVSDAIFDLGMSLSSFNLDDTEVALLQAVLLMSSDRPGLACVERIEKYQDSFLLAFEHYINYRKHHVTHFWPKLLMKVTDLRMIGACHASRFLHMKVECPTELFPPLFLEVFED

For the compound `CC/C(=C(/CC)c1ccc(O)cc1)c1ccc(O)cc1`, the AC50 in assay [1] was 34.8 µM (active); in assay [2] it was 35.4 µM (active); in assay [3] it was 84.6 µM (active). For the same compound, in [4], the compound was classed as inactive.

On to `O=C1O[C@H]([C@@H](O)CO)C(O)=C1O`, for which the outcome in the assay with THRA (gene 7067) [5] and in the assay with THRB (gene 7068) [6] was inactive.

Take `CC(C)(O)c1ccc(CNC(=O)c2cccnc2Oc2ccc3nonc3c2)cc1`: the compound was called inactive in assay [7], in assay [2] and in assay [4]. For the same compound, the AC50 in assay [1] was 61.8 µM (active); in [3] it was 0.0934 µM (active); in assay [8], 0.0671 µM (active); in assay [9], 0.0407 µM (active).

Take `CCCCCc1ccc(N)cc1`: the AC50 in [7] was 12.4 µM (active); in assay [4] it was 13.9 µM (active). Also, the compound was called inactive in assay [8] and in assay [9].

In the case of `CCCCCCCCOc1ccc(C(=O)c2ccccc2)c(O)c1`, the AC50 was 27.4 µM (active) in [7] and 30.1 µM (active) in [4].

As to `O=C(O)Cc1cc(I)c(Oc2ccc(O)c(I)c2)c(I)c1`, the AC50 with PGR (gene 5241) [10] was 21.5 µM (active). Further, the compound was called inactive in assay [11], in [12] and in assay [13].

Take `C[C@]12CC[C@@H]3c4ccc(O)cc4CC[C@H]3[C@@H]1CCC2=O`: the half-maximal activity concentration (AC50) in the assay with PGR (gene 5241) [10] was 1.42 µM (active). The outcome in assay [11], in assay [14], in [12] and in assay [13] was inactive.

In the case of `c1ccc(C[n+]2cccc3ccccc32)cc1`, the call in assay [7], in assay [1], in [2], in assay [3], in [8] and in assay [4] was inactive. For the same compound, the result in [9] was inactive.

Regarding `Cc1ccc2oc(CN(Cc3ccccc3)C(=O)Nc3c(F)cc(F)cc3F)c(-c3ccc(Cl)cc3)c2c1`, the AC50 in the assay with PGR (gene 5241) [10] is 1.95 µM (active); in the assay with PGR (gene 5241) [15], 1.09 µM (active). Besides, the result in assay [11], in assay [14] and in [13] was inactive.

Consider `COc1cc(C(=O)NC2CCN(C)CC2)ccc1Nc1ncc2c(n1)N(C1CCCC1)CC(F)(F)C(=O)N2C`, for which the AC50 in assay [16] was 16.4 µM (active); with THRB (gene 7068) [18], 3.69 µM (active). In the assay with THRA (gene 7067) [17], the outcome was inactive.

Take `O=C(O)c1ccccc1C(=O)OCc1ccccc1`: the compound was called inactive in [7], in assay [19], in [1], in assay [2], in assay [3] and in assay [4]. For the same compound, the result in [20] was inactive.

As a reminder, the AC50 is the concentration giving half of the maximal activity seen.
